Measurements published in PubChem BioAssay AID2187 (The Scripps Research Institute Molecular Screening Center, 2009).
In all, about 1,300 compounds went through this assay and about 1,200 (92%) were called active.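 The calls were made as follows: active = inhibition of the VIM-2 beta-lactamase enzyme above about 11% from the earlier first-round screen (limit read from the data); inactive = the rest.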 The set was probably picked from earlier hits. A selection follows.

System: VIM-2 metallo-beta-lactamase (Pseudomonas aeruginosa)
Assay: inhibition of VIM-2 nitrocefin hydrolysis – biochemical, epi-absorbance, hits shared with IMP-1 screen, confirmation (AID 2187);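 also: 0% = VIM-2 with DMSO and 100% = buffer wells without enzyme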
Conditions: purified VIM-2, nitrocefin hydrolysis, at 5.6 µM, active compounds read high

Row | Compound | inhibition
1 | Cc1cc(OCc2cc(C(=O)O)oc2C)c2c3c(c(=O)oc2c1)CCCC3 | 73.5% (active)
2 | Cc1cc(=O)oc2c(C)c(OCC(=O)N3CCN(Cc4ccc5c(c4)OCO5)CC3)ccc12 | 58.3% (active)
